SMILES strings stand for the structures. About 83,000 compounds went through this panel and 20% of them were active in at least one assay; those are over-represented in the sample as a whole.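 Activity criterion: percent growth below 10, measured after cells in 96-well plates were exposed to a single compound concentration for 48 hours.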 Unmarked numbers belong to inactive results. Activity calls are given as the source filed them.

We go through 40 compounds from PubChem BioAssay (NCI).

This assay has as its system NCI-H322M lung. Nature of the assay: NCI-60 one-dose screen, 48 h (100 = growth as untreated, 0 = no growth, -100 = all killed). The note with it: 10 µM unless noted. Here is the method:
Growth inhibition of the NCI-H322M human Non-Small Cell Lung tumor cell line is measured as a screen for anti-cancer activity. Cells are grown in 96 well plates and exposed to the test compound for 48 hours. Compounds are tested at a single concentration, which is 10^-5 M for most compounds. The reported endpoint is percent growth (GI% or GIPRCNT), where numbers from 0 - 100% represent growth inhibition, and numbers from -100% - 0 represent cell death. For example, a value of 40 represents 60% growth inhibition. A value of 0 means no net growth occurred over the course of the experiment. A value of -40 indicates 40% of cells at the beginning of the experiment died by the end of the experiment. A value of -100 means all cells are dead at the end of the experiment.
NCI-60 Human Tumor Cell Lines Screen was performed using the standard one-dose NCI protocol, which is described in more detail at https://dtp.cancer.gov/discovery_development/nci-60/default.htm.
Compounds with GIPRCNT values below 10 were considered active. Activity score was based on GIPRCNT using the following formula: […]
Score is 0 for GIPRCNT values of 100 or above, 50 for GIPRCNT values of 0, and 100 for GIPRCNT values of -100.
`CC1(C)CC(=O)CC(C)(C)N1N=O`: the growth was 121%. `Nc1ncnc2c1c(C(=O)NO)cn2C1OC(CO)C(O)C1O` (stereo not given): the growth is 3.28% (active). As for `CNC(C)Cc1ccccc1` (stereo not given) (tested in a mixture with another compound), the growth was 89.2%. Consider `O=C(CCCN1CCC2(CC1)C(=O)NCN2c1ccc(F)cc1)c1ccc(F)cc1`, for which the growth is 90%.

For the compound `O=CN1N=C(c2ccccc2)CC1c1sc(N(CCCl)CCCl)nc1Cl` (stereo not given), the growth was 82.4%. As for `CC[C@@H](C)/C=C(C)/C=C/C(=O)c1c(O)c(-c2ccc(O)cc2)cn(O)c1=O`, the growth is 22.5%. Turning to `CC1(C)N=C(N)N=C(N)N1c1ccc(OCCCCNC(=O)Nc2cccc(S(=O)(=O)F)c2)c(Cl)c1`, the growth is 57.6%.

With `S=P(Nc1ccccc1)(Nc1ccccc1)c1ccccc1`, the growth was 107%. As to `N#C[Se]CCN1C(=O)C2C(C1=O)[C@H]1C=C[C@@H]2S1` (stereo not given in full), the growth is -1.58% (active). As for `CCOc1ccc(C(O)CN(C)Cc2ccccc2)cc1Cl` (stereo not given), the growth is 102%. Turning to `COc1cc(NCCCCCN=C(N)N)c2ncccc2c1`, the growth is 61.4%. For the compound `COc1cc[c]([Hg][Cl])cc1`, the growth is 99.1%. With `CC1COC(=O)C1` (stereo not given), the growth is 100%. The value for `COc1ccc(/C=C(/C(=O)N2CCCC2)c2cc(OC)c(OC)c(OC)c2)cc1N` was 48.1%; that for `CC(=O)Nc1ccc(Cc2ccc(NC(C)=O)cc2)cc1` was 108%; that for `O=S(=O)(Cl)c1ccccc1` (tested in a mixture with another compound) was 102%.

Take `CC1=C(SCCC(=O)OCC(=O)NCCC[Te]c2ccccc2)C(=O)c2ccccc2C1=O`: the growth was -13.3% (active).

`COC(=O)C(=[N+]=[N-])C(=O)OC`: the growth was 103%.

As to `COc1ccc(C(=O)c2ccc([As]=O)cc2)cc1` (stereo not given), the growth is -94.1% (active). `Cc1cccc(N(C)c2cccc3c2C(=O)[Se]C3)c1C`: the growth is 72.8%. For the compound `CC(=O)Oc1ccc(Cl)cc1`, the growth is 106%.

On to `C[C@@H]1O[C@@H](O[C@H]2CC[C@@]3(C)[C@H](CCC4[C@@H]3C(O)C[C@]3(C)[C@@H](c5ccc(=O)oc5)CC[C@]43O)C2)[C@H](O)[C@H](O)[C@H]1O` (stereo not given in full), for which the growth is -73.9% (active). Turning to `COc1ccc(OC)c(/C=C(/C)[N+](=O)[O-])c1`, the growth is 98%. For `NC(=O)SCC(=O)Nc1ccc([As](=O)(O)O)cc1`, the growth was 123%. Turning to `C[C@]12CC[C@H](OC3OC(O)C(O)C(O)C3O)C=C1CCC1C2CC[C@]2(C)[C@@H](c3ccc(=O)oc3)CC[C@]12O` (stereo not given in full), the growth is -71.8% (active). To `COC(=O)C1CC2c3ccccc3C1c1ccccc12` (stereo not given) belongs 98.8%; to `c1cnc2c(c1)ccc1ncccc12`, 123%; to `CN1C(=O)NC(=O)C(N=Nc2ccc(Cl)cc2)C1=O` (stereo not given), 102%. On to `CC(/C=N/N=C(N)N)=N\N=C(N)N`, for which the growth is 10%.

Turning to `CCC(CC)(c1ccccc1)C(OC(N)=O)c1ccccc1` (stereo not given), the growth was 85%. For `C[C@]12CC[C@@H]3C4=C(CC[C@H]3[C@@H]1CC[C@@H]2O)CC(=O)CC4`, the growth is 109%. With `O=C1NC(=S)NC(=O)C1=Cc1ccccc1`, the growth is 119%.

For `N#Cc1ncc(/N=C/c2ccc(N(CCCl)CCCl)cc2)s1`, the growth is 121%. The value for `CCOC(=O)Nc1cc(Cl)c([N+](=O)[O-])c(NC(=O)OCC)n1` was 97.1%; that for `CNC(=O)Oc1cccc(N(C)C)c1` was 102%; that for `CC(C)(C)[Si](C)(C)OC1[C@@H](O[Si](C)(C)C(C)(C)C)[C@@H](CNC(=O)NC(=O)CF)O[C@H]1n1cnc2c(NC(=O)Nc3ccccc3)ncnc21` (stereo not given in full) was 104%. On to `C[C@]12CC[C@@H]3c4ccc(OC(=O)Cc5ccc(N(CCCl)CCCl)cc5)cc4CC[C@H]3[C@@H]1CC[C@@H]2OC(=O)Cc1ccc(N(CCCl)CCCl)cc1`, for which the growth is 100%.

Take `O1[As]2O[As]3O[As]1O[As](O2)O3`: the growth was 38.2%. Take `CCCCCCCC(=O)OCC/C=C/C1OC1C1OC(=O)/C=C\C=C\c2nc(oc2C)/C=C(/C)CCC2OC2C1OC(=O)NC(C)=O` (stereo not given): the growth is 15.6%.

For `O=C(O)C1[O][Sb][O]C1C(=O)O` (stereo not given), the growth was 101%.
